Compounds with a hit are over-represented: about 4.8% of the library has one in this group of screens.
hcDAF-12 act = H. contortus DAF-12 activation, primary screen; HEK293 hcDAF-12 lit1-tk-luc reporter, luminescence; 0% DMSO, 100% Δ7-dafachronic acid; activation, % at 6.8 µM; 370,000 tested, 1.4% active;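 active = activation above the mean of all tested compounds plus 3 SD, cut at about 5.5% in these data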;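 note: 100% = response to 3 µM Δ7-dafachronic acid high control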
SMARCA2 act = activators of SMARCA2 function; 370,000 tested, 1% active; activation, % at 9.1 µM; AID 652017; MG213 cells, MMTV-luciferase reporter, dexamethasone, overnight; in the data active = activation above about 7.8%;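 note: 0% = vehicle wells and 100% = reference activator wells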
DAX1 inh-1 = inhibitors of human orphan nuclear receptor DAX1 (NR0B1) | HEK293 Gal4-DAX1 luciferase reporter, luminescence | 340,000 tested, 0.99% active | AID 504766 | inhibition, % at 6.75 µM;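 active = inhibition above the mean over all tested compounds plus 3 SD, cut at about 4.2% in these data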;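 note: 0% = DAX1-transfected cells with DMSO and 100% = empty-vector control cells with DMSO; inhibition shows as a rise in luminescence from relieved DAX1 repression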
hgDAF-12 ag = agonists of H. glycines DAF-12 nuclear receptor | HEK293 GAL4-hgDAF12 UAS-luciferase reporter, agonist luminescence; normalized to butyrate control | 370,000 tested, 1.8% active | activation, % at 6.8 µM;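 active = activation above a cutoff set at the mean of all screened compounds plus 3 SD, cut at about 10% in these data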;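 note: 0% = DMSO wells and 100% = sodium butyrate wells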
ssDAF-12 act = S. stercoralis DAF-12 activation, primary screen; HEK293 ssDAF-12/GRIP1 lit1-tk-luc reporter, luminescence; % of 3 µM dafachronic acid response; activation, % at 6.8 µM; 370,000 tested, 1% active;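 active = activation above the mean over all tested compounds plus 3 SD, cut at about 0.9% in these data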;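 note: 0% = DMSO-only wells and 100% = 3 µM delta7-dafachronic acid wells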
DAX1 inh-2 = blocks DAX1 repression of SF-1 activated StAR promoter. HEK293T StAR-luciferase reporter, SF-1/DAX-1 repression relief. inhibition, % at 6.8 µM. 370,000 tested, 1.1% active;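 active = inhibition above the mean over all tested compounds plus 3 SD, cut at about 3.6% in these data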;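 note: 0% = DAX-1 cells with DMSO and 100% = cells lacking DAX-1 with DMSO; higher inhibition means more luminescence from relief of DAX-1 repression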
hgDAF12 conf = confirmation of H. glycines DAF-12 agonists. 3,300 tested, 80% active. HEK293 GAL4-hgDAF12 luciferase reporter, agonist mode; percent of butyrate response. shares compounds with hgDAF-12 ag. activation, % at 6.8 µM;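 active = mean activation over triplicate wells above the hit cutoff derived from the earlier primary screen, cut at about 11% in these data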;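 note: 0% = DMSO low control and 100% = 2 mM sodium butyrate high control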
LXR ag 2 = activates human LXR-beta, counter-screen for DAF-12 agonists. HEK293 Gal4-LXR luciferase reporter, 24 h. AID 743051. activation, % at 6.8 µM. shares compounds with hgDAF-12 ag. 3,300 tested, under 10 active;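 active = mean activation of the triplicate above a set limit carried over from the primary screen, none filed active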
Target sequence (P55055 whole entry, looked up, the tested form may be a part): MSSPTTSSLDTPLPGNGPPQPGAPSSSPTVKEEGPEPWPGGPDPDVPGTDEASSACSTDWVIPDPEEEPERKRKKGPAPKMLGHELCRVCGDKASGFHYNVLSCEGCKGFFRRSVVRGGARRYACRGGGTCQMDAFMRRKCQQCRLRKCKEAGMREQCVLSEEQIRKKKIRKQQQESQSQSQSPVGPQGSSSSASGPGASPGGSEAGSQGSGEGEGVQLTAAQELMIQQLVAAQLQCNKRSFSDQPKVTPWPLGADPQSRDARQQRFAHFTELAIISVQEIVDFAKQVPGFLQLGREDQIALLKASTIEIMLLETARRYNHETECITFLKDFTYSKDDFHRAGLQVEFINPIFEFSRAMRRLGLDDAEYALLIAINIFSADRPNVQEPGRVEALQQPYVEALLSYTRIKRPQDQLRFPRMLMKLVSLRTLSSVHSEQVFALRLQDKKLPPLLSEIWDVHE
The depositor's hits bear a star; . = not tested or not shown.

SMILES	hcDAF-12 act	SMARCA2 act	DAX1 inh-1	hgDAF-12 ag	ssDAF-12 act	DAX1 inh-2	hgDAF12 conf	LXR ag 2
Cc1ccc(C)c2nc3sc(C(=O)N4CCOCC4)c(N)c3cc12	3	6	0	21*	0	0	11*	0
O=C(Nc1ccccc1C(=O)N/N=C/c1ccncc1)c1ccccc1	3	4	-2	14*	0	0	12*	0
O=c1oc2ccccc2cc1-c1cn2cccnc2n1	4	7	1	14*	0	4.1*	18*	1
COCCNC(=O)c1cc(-c2cccs2)on1	1	1	4	37*	0	1	28*	0
Cc1ccc(C(=O)Nc2nc3ccc(S(C)(=O)=O)cc3s2)s1	4	3	1	7	0	2	.	.
COc1ccc(/C=C2\C(=O)c3ccccc3OC2c2ccccc2)cc1 (stereo unspecified)	-2	2	1	6	-2	-1	.	.
COC(=O)[C@H](C(C)C)N1Cc2nnn(Cc3ccccc3)c2-c2cc(F)ccc2S1(=O)=O	-1	-6	.	2	-2	0	.	.
Cc1nn(-c2ccccc2)c(N)c1N=Nc1ccc2ccccc2c1	3	6	2	23*	1	3	18*	1
CCc1ccc(NC(=O)c2cnccn2)cc1	3	2	3	15*	1	3	13*	1
O=C(c1ccc(Cl)s1)N1CCc2ccccc21	6.4*	1	3	15*	1.5*	2	18*	0
O=C(NC1CCC1)c1ccc(C#Cc2cccc(F)c2)cn1	-3	-2	.	-2	-1	-1	.	.
Cn1cccc1CC(=O)NN=Cc1cccc(F)c1	-1	-3	.	1	-2	0	.	.
C/C(=N/NC(=O)c1cc(C(C)C)[nH]n1)c1cccs1	6.1*	2	1	14*	0	3	16*	1
COc1cccc(NC(=O)Nc2ccc3nsnc3c2)c1	1	-1	2	14*	0	2	11*	1
O=C(CSc1nnc(-c2cccs2)o1)c1cccc([N+](=O)[O-])c1	-1	4	.	-3	-1	0	.	.
CC(=O)Oc1ccc2occ(C(=O)c3cccs3)c2c1	4	2	0	14*	-1	3	11*	0
O=C(NCCN1C(=O)C2C3C=CC(C3)C2C1=O)Nc1ccc(Br)cc1 (stereo unspecified)	3	3	4	13*	0	3	11*	0
COC(=O)CC[C@@H](/C=C/C(=O)OC(C)(C)C)Sc1ccc(C(C)(C)C)cc1	-2	-1	.	1	-1	0	.	.
C[C@@H]1CN([C@H](C)CO)C(=O)c2cc(Br)cnc2O[C@H]1CN(C)C(=O)Cc1ccccc1	1	-1	0	-4	-1	0	.	.
CC(C)CC(=O)Nc1ccc2nn(-c3ccccc3)nc2c1	4	1	3	14*	0	3	16*	1
CC(=O)N1CCN(C(=O)c2ccco2)CC1	-3	-3	1	3	-1	0	.	.
COc1ccc2cc(-c3ccn[nH]3)ccc2c1	4	7	3	14*	1	1	15*	1
COC(=O)[C@]12C[C@H](CC(=O)NCc3cccc4ccccc34)C(=O)N(CCC3=CCCCC3)C1=C[C@H](C(C)(C)C)O[C@@H]2C	2	-1	.	0	-1	0	.	.
O=C1N2CCc3ccccc3C2CS(=O)(=O)N1CCc1ccccc1 (stereo unspecified)	1	5	.	8	0	1	.	.
S=C(c1ccc(-c2cccc(Cl)c2)o1)N1CCCCC1	6.3*	3	2	27*	1.1*	4.2*	21*	1
SMILES	hcDAF-12 act	SMARCA2 act	DAX1 inh-1	hgDAF-12 ag	ssDAF-12 act	DAX1 inh-2	hgDAF12 conf	LXR ag 2
N/C(=N\OC(=O)COc1ccc(Cl)cc1Br)c1ccncc1	5	5	2	16*	1.3*	3	19*	1
C/C(C=NNC(=O)CSc1nnc(-c2ccc(Cl)cc2)n1-c1ccccc1)=C\c1ccccc1	-1	-6	.	1	-1	0	.	.
Cc1ccsc1/C=N/NC(=O)c1ccc2ccccc2c1	2	4	1	14*	0	3	11*	0
CN(C(=O)/C=C/c1ccccc1)C1CCCCC1	5	3	.	14*	-1	1	17*	1
COc1ccc(-c2nc(C#N)c(NCc3ccc(F)cc3)o2)cc1OC	-4	0	-2	-1	-2	-1	.	.
O/N=C/c1ccc(OCc2ccccc2)c(Cl)c1	4	5	5.0*	15*	1.4*	2	13*	1
CCOC(=O)/C=C/c1cnn(-c2ccccc2)c1	2	6	1	7	0	2	.	.
CC(=O)N1CCN(c2ccc(NC(=O)c3ccc(C)cc3)cc2)CC1	-2	4	0	0	-1	0	.	.
O=C(O)c1ccc(Nc2nc(-c3cccnc3)cs2)cc1	0	0	2	0	-1	0	.	.
O=C1NC(c2ccc3ccccc3c2)Nc2ccccc21 (stereo unspecified)	3	2	3	14*	0	2	13*	0
COc1ccc(C(=O)Nc2cccc(OC(=O)c3ccco3)c2)cc1	4	3	-1	14*	0	2	14*	1
CCOC(=O)C1=C(C(=O)OCC)C2N(Cc3ccc(C#N)cc3)c3ccccc3[C@@]23C[C@@H](C(=O)OC)N(S(=O)(=O)c2cccs2)C3=N1 (stereo partly specified)	0	-3	.	-2	-1	0	.	.
O=C(CNC(=O)c1ccc(-c2ccccc2)cc1)OCc1ccc(Br)cc1	2	6	0	13*	0	0	6	0
Cc1ccc2nc(-c3ccc(NC(=O)CSc4nnc(-c5cc(-c6ccc(F)cc6)n[nH]5)n4N)cc3)sc2c1	2	4	.	16*	1	3	15*	1
O=C(NCc1ccccc1)c1noc2c1CCCCC2	2	1	2	15*	0	3	13*	0
Cc1ccc(NC(=O)c2ccccc2F)nc1	4	4	3	14*	0	3	14*	1
CCCn1ncc2c(Nc3ccc(C)c(C)c3)ncnc21	6.5*	0	0	13*	0	1	7	1
N/C(=N\OC(=O)c1ccco1)c1ccccc1	3	6	4	8	-1	3	.	.
Cc1cccc(NC(=O)c2cnn(-c3ccccc3)c2C)c1C	0	3	2	3	-1	1	.	.
COCc1[nH]nc2c1C(c1cccc(C(F)(F)F)c1)N(c1ccc(OC)cc1)C2=O (stereo unspecified)	-2	5	.	-3	-1	-1	.	.
